# Data as given in the supplement of paper PMC10849652.
# About 7,900 targets were measured; listed, in parts, are those with a hit and a random draw of the rest. About 0.6% of all pairs of compound and target were hits. Values without a mark were called inactive.
# Assays:
# Assay in all cases: log2 fold change, soluble protein after heating vs DMSO (PISA); higher = thermal stabilisation; K562 cells, 10 uM, 30 min; active = over 0.2 and 3.5 SD of the protein, either way, in both replicates (recomputed)
# saracatinib = compound: CN1CCN(CCOc2cc(OC3CCOCC3)c3c(Nc4c(Cl)ccc5c4OCO5)ncnc3c2)CC1 [saracatinib]
# Method in brief: (§1)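 K562 cells at 2×10^6 cells/mL were treated with 10 μM compound for 30 min. Aliquots were heated for 3 min across 48°C-58°C, pooled, and extracted in PBS with 0.5% NP-40 at 4°C; soluble protein was the supernatant after 21,000xg for 90 min. Soluble protein was quantified by TMTpro 16plex LC-MS/MS with channel sums equalised, and reported as log2 fold change in thermal stability against DMSO controls, with values from duplicates.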
# sotrastaurin = compound: CN1CCN(c2nc(C3=C(c4c[nH]c5ccccc45)C(=O)NC3=O)c3ccccc3n2)CC1 [sotrastaurin]
# Method in brief: as §1
# alvocidib = compound: CN1CC[C@H](c2c(O)cc(O)c3c(=O)cc(-c4ccccc4Cl)oc23)[C@H](O)C1 [alvocidib]
# Method in brief: as §1
# Tubastatin A = compound: CN1CCc2c(c3ccccc3n2Cc2ccc(C(=O)NO)cc2)C1 [Tubastatin A]
# Method in brief: as §1
# [1] = compound: CNC(=O)C1=CC=CC=C1NC2=NC(=NC=C2Cl)NC3=C(C=C(C=C3)N4CCOCC4)OC
# Method in brief: as §1
# defactinib = compound: CNC(=O)c1ccc(Nc2ncc(C(F)(F)F)c(NCc3nccnc3N(C)S(C)(=O)=O)n2)cc1 [defactinib]
# Method in brief: as §1
# rucaparib = compound: CNCc1ccc(-c2[nH]c3cc(F)cc4c3c2CCNC4=O)cc1 [rucaparib]
# Method in brief: as §1
# [2] = compound: CNc1nc(-c2ccc3c(N)n[nH]c3c2)cc(N2C[C@@H](C(=O)NC3CCCCC3)CC[C@H]2C)n1
# Method in brief: as §1
# encorafenib = compound: COC(=O)N[C@@H](C)CNc1nccc(-c2cn(C(C)C)nc2-c2cc(Cl)cc(NS(C)(=O)=O)c2F)n1 [encorafenib]
# Method in brief: as §1
# [3] = compound: COC(=O)[C@H](CCSC)NC(=O)C1=C(C=C(C=C1)NC[C@H](CS)N)C2=CC=CC=C2
# Method in brief: as §1
# [4] = compound: COC1=CC=C(C=C1)CN2C=CC3=C2C=C(C=C3)C(=O)NO
# Method in brief: as §1
# filanesib = compound: CON(C)C(=O)N1N=C(c2cc(F)ccc2F)S[C@@]1(CCCN)c1ccccc1 [filanesib]
# Method in brief: as §1
# zotarolimus = compound: CO[C@H]1C[C@@H]2CC[C@@H](C)[C@@](O)(O2)C(=O)C(=O)N2CCCC[C@H]2C(=O)O[C@H]([C@H](C)C[C@@H]2CC[C@H](n3cnnn3)[C@H](OC)C2)CC(=O)[C@H](C)/C=C(\C)[C@@H](O)[C@@H](OC)C(=O)[C@H](C)C[C@H](C)/C=C/C=C/C=C/1C [zotarolimus]
# Method in brief: as §1
# idasanutlin = compound: COc1cc(C(=O)O)ccc1NC(=O)[C@@H]1N[C@@H](CC(C)(C)C)[C@](C#N)(c2ccc(Cl)cc2F)[C@H]1c1cccc(Cl)c1F [idasanutlin]
# Method in brief: as §1
# alisertib = compound: COc1cc(Nc2ncc3c(n2)-c2ccc(Cl)cc2C(c2c(F)cccc2OC)=NC3)ccc1C(=O)O [alisertib]
# Method in brief: as §1
# [5] = compound: COc1cc2nc(-c3cc(F)ccc3O)nc(N[C@@H]3CNC[C@H]3C(C)(C)O)c2cc1OC
# Method in brief: as §1
# gefitinib = compound: COc1cc2ncnc(Nc3ccc(F)c(Cl)c3)c2cc1OCCCN1CCOCC1 [gefitinib]
# Method in brief: as §1
# [6] = compound: COc1cccc2cc(-c3nc([C@H]4CC[C@H](C(=O)O)CC4)n4ncnc(N)c34)[nH]c12
# Method in brief: as §1
# lapatinib = compound: CS(=O)(=O)CCNCc1ccc(-c2ccc3ncnc(Nc4ccc(OCc5cccc(F)c5)c(Cl)c4)c3c2)o1 [lapatinib]
# Method in brief: as §1
# pictilisib = compound: CS(=O)(=O)N1CCN(Cc2cc3nc(-c4cccc5[nH]ncc45)nc(N4CCOCC4)c3s2)CC1 [pictilisib]
# Method in brief: as §1
# UniProt Q9P1Y6, sequence (Q9P1Y6 whole entry, looked up): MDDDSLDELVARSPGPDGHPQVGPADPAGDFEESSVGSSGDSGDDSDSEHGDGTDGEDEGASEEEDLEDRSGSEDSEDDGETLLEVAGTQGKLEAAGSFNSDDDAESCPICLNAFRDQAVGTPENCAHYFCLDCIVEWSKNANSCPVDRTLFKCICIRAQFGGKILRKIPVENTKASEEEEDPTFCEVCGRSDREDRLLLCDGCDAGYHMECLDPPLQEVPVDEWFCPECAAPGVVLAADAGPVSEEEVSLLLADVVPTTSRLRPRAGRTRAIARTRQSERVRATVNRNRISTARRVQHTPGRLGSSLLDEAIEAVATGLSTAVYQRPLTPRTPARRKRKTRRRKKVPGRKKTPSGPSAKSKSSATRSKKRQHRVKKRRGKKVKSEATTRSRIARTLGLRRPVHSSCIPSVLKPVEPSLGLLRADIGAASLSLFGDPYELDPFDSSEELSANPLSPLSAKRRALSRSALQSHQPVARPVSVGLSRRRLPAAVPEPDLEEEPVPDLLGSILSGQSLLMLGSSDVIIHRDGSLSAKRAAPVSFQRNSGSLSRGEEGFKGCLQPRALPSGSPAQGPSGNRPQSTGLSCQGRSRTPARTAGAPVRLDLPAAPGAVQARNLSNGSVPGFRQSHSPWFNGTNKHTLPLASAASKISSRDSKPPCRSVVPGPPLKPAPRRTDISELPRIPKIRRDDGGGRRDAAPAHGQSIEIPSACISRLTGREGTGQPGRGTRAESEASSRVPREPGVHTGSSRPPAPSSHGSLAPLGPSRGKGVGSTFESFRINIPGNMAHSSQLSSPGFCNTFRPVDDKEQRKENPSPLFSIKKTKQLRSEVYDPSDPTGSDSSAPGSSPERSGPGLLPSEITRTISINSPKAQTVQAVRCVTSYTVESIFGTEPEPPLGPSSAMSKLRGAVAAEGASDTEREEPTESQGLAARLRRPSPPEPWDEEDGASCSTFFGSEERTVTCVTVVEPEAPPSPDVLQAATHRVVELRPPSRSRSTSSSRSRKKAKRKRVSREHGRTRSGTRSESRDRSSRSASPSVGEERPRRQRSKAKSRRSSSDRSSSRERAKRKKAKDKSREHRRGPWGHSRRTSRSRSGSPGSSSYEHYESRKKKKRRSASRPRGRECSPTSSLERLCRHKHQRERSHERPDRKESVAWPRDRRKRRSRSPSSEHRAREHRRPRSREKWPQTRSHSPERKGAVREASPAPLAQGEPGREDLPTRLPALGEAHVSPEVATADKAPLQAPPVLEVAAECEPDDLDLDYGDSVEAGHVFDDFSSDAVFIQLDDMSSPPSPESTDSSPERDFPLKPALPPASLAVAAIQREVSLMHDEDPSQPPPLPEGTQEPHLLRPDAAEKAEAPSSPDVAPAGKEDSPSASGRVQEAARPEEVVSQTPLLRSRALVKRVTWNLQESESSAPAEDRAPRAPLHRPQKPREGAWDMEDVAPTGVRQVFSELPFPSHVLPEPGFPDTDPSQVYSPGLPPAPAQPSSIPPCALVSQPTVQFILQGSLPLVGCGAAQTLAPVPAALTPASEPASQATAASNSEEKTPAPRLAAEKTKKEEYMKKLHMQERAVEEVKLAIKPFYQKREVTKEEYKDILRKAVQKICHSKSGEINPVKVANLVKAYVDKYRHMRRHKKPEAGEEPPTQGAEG
# UniProt Q15173, sequence (Q15173 whole entry, looked up): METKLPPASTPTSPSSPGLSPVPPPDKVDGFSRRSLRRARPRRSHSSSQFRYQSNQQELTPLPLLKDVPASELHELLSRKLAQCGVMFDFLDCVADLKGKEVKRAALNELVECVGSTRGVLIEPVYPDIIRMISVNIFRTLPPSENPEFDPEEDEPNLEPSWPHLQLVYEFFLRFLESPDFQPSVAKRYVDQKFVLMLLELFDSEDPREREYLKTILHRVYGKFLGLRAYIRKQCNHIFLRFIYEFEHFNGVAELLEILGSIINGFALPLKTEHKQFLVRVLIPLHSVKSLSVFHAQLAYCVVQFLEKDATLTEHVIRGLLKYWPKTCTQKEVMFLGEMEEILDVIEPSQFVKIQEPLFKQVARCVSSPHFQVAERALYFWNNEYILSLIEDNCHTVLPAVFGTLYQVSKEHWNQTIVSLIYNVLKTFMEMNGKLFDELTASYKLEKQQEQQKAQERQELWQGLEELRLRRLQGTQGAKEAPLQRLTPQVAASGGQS
# UniProt Q5THK1, sequence (Q5THK1 whole entry, looked up): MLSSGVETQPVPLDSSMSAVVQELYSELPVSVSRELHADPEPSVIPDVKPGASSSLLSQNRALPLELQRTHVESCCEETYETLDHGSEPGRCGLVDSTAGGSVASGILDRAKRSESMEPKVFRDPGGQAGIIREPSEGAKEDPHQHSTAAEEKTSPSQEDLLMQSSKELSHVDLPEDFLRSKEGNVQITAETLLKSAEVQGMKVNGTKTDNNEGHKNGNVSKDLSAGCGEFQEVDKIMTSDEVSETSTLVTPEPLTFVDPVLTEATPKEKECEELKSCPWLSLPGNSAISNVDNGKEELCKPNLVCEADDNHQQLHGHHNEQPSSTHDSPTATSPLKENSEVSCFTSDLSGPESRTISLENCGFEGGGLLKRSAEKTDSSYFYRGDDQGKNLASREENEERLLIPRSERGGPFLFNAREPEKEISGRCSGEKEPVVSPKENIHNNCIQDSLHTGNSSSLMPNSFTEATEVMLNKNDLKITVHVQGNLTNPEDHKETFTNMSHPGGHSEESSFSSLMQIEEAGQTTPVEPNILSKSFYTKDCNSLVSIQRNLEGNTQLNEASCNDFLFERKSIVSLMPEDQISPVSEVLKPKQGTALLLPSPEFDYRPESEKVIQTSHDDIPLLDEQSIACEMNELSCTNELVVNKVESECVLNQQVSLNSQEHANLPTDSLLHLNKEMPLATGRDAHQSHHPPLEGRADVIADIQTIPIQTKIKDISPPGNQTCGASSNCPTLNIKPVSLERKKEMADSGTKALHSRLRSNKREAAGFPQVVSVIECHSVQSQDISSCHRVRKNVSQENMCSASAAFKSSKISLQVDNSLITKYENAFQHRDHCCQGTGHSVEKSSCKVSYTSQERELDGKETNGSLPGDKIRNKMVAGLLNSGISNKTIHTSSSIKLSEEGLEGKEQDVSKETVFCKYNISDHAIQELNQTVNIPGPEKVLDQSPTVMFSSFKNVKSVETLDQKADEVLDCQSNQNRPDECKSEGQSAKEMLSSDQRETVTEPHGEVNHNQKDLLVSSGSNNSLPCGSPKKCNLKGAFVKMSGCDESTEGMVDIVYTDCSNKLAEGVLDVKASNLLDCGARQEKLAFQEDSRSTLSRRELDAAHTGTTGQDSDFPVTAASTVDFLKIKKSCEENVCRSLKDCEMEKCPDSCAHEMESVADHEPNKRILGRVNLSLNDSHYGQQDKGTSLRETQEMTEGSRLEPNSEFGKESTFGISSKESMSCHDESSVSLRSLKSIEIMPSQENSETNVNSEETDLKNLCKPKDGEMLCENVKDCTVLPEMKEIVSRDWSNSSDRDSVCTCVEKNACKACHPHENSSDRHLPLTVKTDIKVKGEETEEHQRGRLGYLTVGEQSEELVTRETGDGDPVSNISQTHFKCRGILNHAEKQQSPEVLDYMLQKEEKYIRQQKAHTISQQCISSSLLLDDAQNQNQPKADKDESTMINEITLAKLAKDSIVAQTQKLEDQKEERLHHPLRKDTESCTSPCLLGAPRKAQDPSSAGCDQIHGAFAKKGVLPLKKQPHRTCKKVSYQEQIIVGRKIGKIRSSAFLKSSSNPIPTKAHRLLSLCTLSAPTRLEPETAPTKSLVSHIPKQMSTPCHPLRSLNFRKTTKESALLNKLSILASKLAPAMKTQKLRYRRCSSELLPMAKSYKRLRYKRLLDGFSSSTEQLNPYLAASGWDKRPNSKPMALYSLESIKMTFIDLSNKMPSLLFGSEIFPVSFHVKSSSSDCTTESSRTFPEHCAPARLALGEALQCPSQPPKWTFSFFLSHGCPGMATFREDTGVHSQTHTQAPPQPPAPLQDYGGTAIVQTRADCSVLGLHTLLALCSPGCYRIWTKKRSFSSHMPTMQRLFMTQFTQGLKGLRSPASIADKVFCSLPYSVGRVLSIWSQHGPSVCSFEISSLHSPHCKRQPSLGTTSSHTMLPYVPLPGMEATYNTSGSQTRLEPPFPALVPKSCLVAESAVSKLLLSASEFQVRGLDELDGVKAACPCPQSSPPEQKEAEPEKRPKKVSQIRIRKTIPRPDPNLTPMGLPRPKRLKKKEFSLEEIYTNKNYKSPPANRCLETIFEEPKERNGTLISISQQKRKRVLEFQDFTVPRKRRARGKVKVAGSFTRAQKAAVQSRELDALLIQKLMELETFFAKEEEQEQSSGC
# UniProt Q8IV08, sequence (Q8IV08 whole entry, looked up): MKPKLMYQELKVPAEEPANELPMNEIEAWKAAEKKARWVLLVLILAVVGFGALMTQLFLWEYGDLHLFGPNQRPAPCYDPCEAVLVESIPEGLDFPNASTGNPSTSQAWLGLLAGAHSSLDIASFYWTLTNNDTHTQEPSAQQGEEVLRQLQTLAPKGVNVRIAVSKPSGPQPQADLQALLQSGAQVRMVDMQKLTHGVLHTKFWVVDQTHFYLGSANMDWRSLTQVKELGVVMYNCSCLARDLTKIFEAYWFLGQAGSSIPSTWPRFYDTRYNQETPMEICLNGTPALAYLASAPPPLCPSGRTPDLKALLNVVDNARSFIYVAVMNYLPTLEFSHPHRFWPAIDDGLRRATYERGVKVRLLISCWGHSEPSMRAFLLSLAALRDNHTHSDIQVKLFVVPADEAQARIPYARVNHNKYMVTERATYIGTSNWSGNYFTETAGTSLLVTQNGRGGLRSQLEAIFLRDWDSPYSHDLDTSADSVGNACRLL
# UniProt Q68D20, sequence (Q68D20 whole entry, looked up): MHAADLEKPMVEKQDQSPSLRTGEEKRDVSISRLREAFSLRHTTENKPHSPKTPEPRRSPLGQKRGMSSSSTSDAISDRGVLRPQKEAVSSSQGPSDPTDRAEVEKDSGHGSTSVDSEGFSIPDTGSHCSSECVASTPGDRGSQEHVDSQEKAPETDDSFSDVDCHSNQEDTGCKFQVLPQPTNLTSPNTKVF
target,measurement,setting,value
PLD3 (UniProt Q8IV08),log2 fold change,saracatinib,0.034
same,log2 fold change,sotrastaurin,0.013
same,log2 fold change,alvocidib,-0.024
same,log2 fold change,Tubastatin A,0.004
same,log2 fold change,[1],0.016
same,log2 fold change,defactinib,-0.005
same,log2 fold change,rucaparib,-0.094
same,log2 fold change,[2],-0.037
same,log2 fold change,encorafenib,0.007
same,log2 fold change,[3],0.009
same,log2 fold change,[4],-0.027
same,log2 fold change,filanesib,-0.131
same,log2 fold change,zotarolimus,-0.006
same,log2 fold change,idasanutlin,0.001
same,log2 fold change,alisertib,-0.139
same,log2 fold change,[5],0.019
same,log2 fold change,gefitinib,0.008
same,log2 fold change,[6],0.027
same,log2 fold change,lapatinib,-0.025
same,log2 fold change,pictilisib,0.045
PMS2CL (UniProt Q68D20),log2 fold change,alisertib,-0.254
same,log2 fold change,gefitinib,0.033
same,log2 fold change,[6],-0.099
PSMD8 (UniProt K7EK21),log2 fold change,alvocidib,0.25
same,log2 fold change,zotarolimus,-0.174
PTK2B (UniProt Q14289),log2 fold change,saracatinib,0.163
same,log2 fold change,sotrastaurin,-0.104
same,log2 fold change,Tubastatin A,0.078
same,log2 fold change,[1],0.309
same,log2 fold change,defactinib,0.36
same,log2 fold change,[2],-0.034
same,log2 fold change,[3],-0.155
same,log2 fold change,[4],0.083
same,log2 fold change,filanesib,-0.077
same,log2 fold change,zotarolimus,0.019
same,log2 fold change,idasanutlin,0.026
same,log2 fold change,alisertib,0.064
same,log2 fold change,[5],0.345
same,log2 fold change,gefitinib,-0.011
same,log2 fold change,[6],-0.057
same,log2 fold change,lapatinib,-0.022
same,log2 fold change,pictilisib,0.117
PKN2 (UniProt Q16513),log2 fold change,saracatinib,-0.059
same,log2 fold change,alvocidib,-0.159
same,log2 fold change,Tubastatin A,0.025
same,log2 fold change,[1],0.037
same,log2 fold change,defactinib,-0.099
same,log2 fold change,rucaparib,-0.039
same,log2 fold change,[2],-0.037
same,log2 fold change,encorafenib,0.024
same,log2 fold change,[3],-0.05
same,log2 fold change,[4],0.001
same,log2 fold change,filanesib,-0.085
same,log2 fold change,zotarolimus,0.01
same,log2 fold change,idasanutlin,-0.016
same,log2 fold change,[5],-0.069
same,log2 fold change,gefitinib,0.004
same,log2 fold change,[6],0.034
same,log2 fold change,lapatinib,-0.013
same,log2 fold change,pictilisib,0
PTEN isoform 2 (UniProt P60484),log2 fold change,[1],-0.247
same,log2 fold change,rucaparib,-0.108
same,log2 fold change,encorafenib,0.015
same,log2 fold change,[4],0.081
same,log2 fold change,[5],-0.251
same,log2 fold change,lapatinib,0.094
same,log2 fold change,pictilisib,-0.028
PCF11 (UniProt O94913),log2 fold change,alvocidib,0.027
same,log2 fold change,defactinib,-0.059
same,log2 fold change,rucaparib,-0.995 (active)
same,log2 fold change,encorafenib,-0.06
same,log2 fold change,[3],0.095
same,log2 fold change,[4],-0.169
same,log2 fold change,zotarolimus,-0.119
same,log2 fold change,idasanutlin,-0.097
same,log2 fold change,alisertib,0.015
same,log2 fold change,[5],0.076
same,log2 fold change,[6],0.106
same,log2 fold change,lapatinib,0.012
same,log2 fold change,pictilisib,0.027
PSMA3 (UniProt H0YJ03),log2 fold change,saracatinib,-0.185
same,log2 fold change,alvocidib,0.073
same,log2 fold change,Tubastatin A,0.314
same,log2 fold change,defactinib,-0.023
same,log2 fold change,rucaparib,0.151
same,log2 fold change,[2],0.067
same,log2 fold change,encorafenib,-0.142
same,log2 fold change,[3],0.087
same,log2 fold change,[4],0.362
same,log2 fold change,zotarolimus,-0.004
same,log2 fold change,idasanutlin,0.009
same,log2 fold change,[5],0.203
same,log2 fold change,lapatinib,0.021
PPP2R5B (UniProt Q15173),log2 fold change,saracatinib,-0.161
same,log2 fold change,[1],-0.064
same,log2 fold change,defactinib,0.051
same,log2 fold change,rucaparib,-0.015
same,log2 fold change,[2],-0.043
same,log2 fold change,encorafenib,0.07
same,log2 fold change,[3],-0.135
same,log2 fold change,idasanutlin,-0.065
same,log2 fold change,alisertib,0.088
same,log2 fold change,[5],0.148
same,log2 fold change,gefitinib,-0.079
same,log2 fold change,[6],-0.058
same,log2 fold change,lapatinib,0.051
same,log2 fold change,pictilisib,0.01
PUM1 (UniProt Q14671),log2 fold change,saracatinib,-0.155
same,log2 fold change,alvocidib,-0.083
same,log2 fold change,Tubastatin A,0
same,log2 fold change,[1],-0.348
same,log2 fold change,[2],-0.232
same,log2 fold change,[4],-0.029
same,log2 fold change,zotarolimus,-0.076
same,log2 fold change,idasanutlin,0.037
same,log2 fold change,pictilisib,0.032
PRKD2 (UniProt M0R346),log2 fold change,sotrastaurin,-0.247
same,log2 fold change,filanesib,0.038
same,log2 fold change,pictilisib,0.06
PCNX1 (UniProt Q96RV3),log2 fold change,Tubastatin A,-0.041
same,log2 fold change,defactinib,0.027
same,log2 fold change,rucaparib,-0.123
same,log2 fold change,encorafenib,0.085
same,log2 fold change,[3],-0.039
same,log2 fold change,alisertib,-0.059
same,log2 fold change,[5],0.34
same,log2 fold change,gefitinib,-0.028
same,log2 fold change,[6],0.035
same,log2 fold change,lapatinib,-0.475
PHC3 isoform 7 (UniProt Q8NDX5),log2 fold change,sotrastaurin,-0.071
same,log2 fold change,alvocidib,-0.057
same,log2 fold change,[1],-0.007
same,log2 fold change,rucaparib,-0.276
same,log2 fold change,encorafenib,0.154
same,log2 fold change,[4],0.287
same,log2 fold change,filanesib,-0.029
same,log2 fold change,zotarolimus,0.001
same,log2 fold change,alisertib,-0.121
same,log2 fold change,[5],-0.03
same,log2 fold change,gefitinib,-0.153
same,log2 fold change,[6],0.203
same,log2 fold change,lapatinib,0.05
PTP4A3 (UniProt O75365),log2 fold change,defactinib,-1.14 (active)
same,log2 fold change,[3],-0.029
PIGH (UniProt Q14442),log2 fold change,saracatinib,-0.099
same,log2 fold change,alvocidib,0.022
same,log2 fold change,Tubastatin A,-0.274 (active)
same,log2 fold change,[1],0.012
same,log2 fold change,defactinib,0.005
same,log2 fold change,rucaparib,0.037
same,log2 fold change,[2],0.025
same,log2 fold change,encorafenib,-0.068
same,log2 fold change,[3],-0.001
same,log2 fold change,[4],-0.029
same,log2 fold change,zotarolimus,0.031
same,log2 fold change,idasanutlin,-0.127
same,log2 fold change,alisertib,0.003
same,log2 fold change,[5],-0.019
same,log2 fold change,[6],0.038
same,log2 fold change,lapatinib,-0.009
same,log2 fold change,pictilisib,0.04
PAN2 (UniProt Q504Q3),log2 fold change,saracatinib,0.113
same,log2 fold change,defactinib,0.001
same,log2 fold change,rucaparib,-0.656 (active)
same,log2 fold change,[2],-0.048
same,log2 fold change,encorafenib,0.073
same,log2 fold change,[3],-0.045
same,log2 fold change,gefitinib,0.013
PSMA3 (UniProt G3V4X5),log2 fold change,defactinib,0.061
same,log2 fold change,[3],-0.208
same,log2 fold change,[4],-0.122
same,log2 fold change,[5],0.255
same,log2 fold change,lapatinib,-0.18
PRR14L (UniProt Q5THK1),log2 fold change,alvocidib,0.016
same,log2 fold change,Tubastatin A,0.053
same,log2 fold change,defactinib,0.286
same,log2 fold change,[3],0.125
same,log2 fold change,zotarolimus,-0.083
same,log2 fold change,idasanutlin,0
same,log2 fold change,[5],0.069
same,log2 fold change,gefitinib,-0.065
same,log2 fold change,lapatinib,0.1
same,log2 fold change,pictilisib,0.103
PHRF1 (UniProt Q9P1Y6),log2 fold change,[1],-0.022
same,log2 fold change,alisertib,-0.001
same,log2 fold change,[5],0.049
same,log2 fold change,[6],-0.121
same,log2 fold change,lapatinib,0.194
PSMD8 (UniProt K7ERW6),log2 fold change,Tubastatin A,0.235
same,log2 fold change,defactinib,0.011
same,log2 fold change,[3],0.066
same,log2 fold change,[4],-0.188
PDE4DIP (UniProt E9PS60),log2 fold change,alvocidib,0.095
same,log2 fold change,[1],-0.196
same,log2 fold change,defactinib,0.095
same,log2 fold change,rucaparib,0.172
same,log2 fold change,encorafenib,0.125
same,log2 fold change,[3],0.032
same,log2 fold change,[4],0
same,log2 fold change,zotarolimus,-0.032
